Among the data in PubChem BioAssay AID488969 (Vanderbilt High Throughput Screening Facility, 2010) are z-score values, retold here.

Over roughly 110,000 compounds, “z-score” has its median near -0.1; the highest 2% begin near 2. This excerpt belongs to a sample that is enriched for the highest values. Calls of active or inactive are those of the source.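 Rule for the calls: active = z-score in the third read window above 3 or below -3; inactive = the rest.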

This assay deals with Metabotropic glutamate receptor 8 (Rattus norvegicus) (UniProt P70579). In words: mGluR8 Gi/Go-coupled signaling modulation – cell-based, rat, thallium flux, HTS, primary screen (AID 488969). The settings on record: HEK293 rat mGluR8, GIRK (G protein-gated inwardly rectifying potassium channel) thallium flux, FluoZin2; at 10 µM; stronger effect = higher value; submaximal glutamate (EC20) added with thallium.
Chain of Metabotropic glutamate receptor 8 (Rattus norvegicus) (P70579 whole entry, looked up): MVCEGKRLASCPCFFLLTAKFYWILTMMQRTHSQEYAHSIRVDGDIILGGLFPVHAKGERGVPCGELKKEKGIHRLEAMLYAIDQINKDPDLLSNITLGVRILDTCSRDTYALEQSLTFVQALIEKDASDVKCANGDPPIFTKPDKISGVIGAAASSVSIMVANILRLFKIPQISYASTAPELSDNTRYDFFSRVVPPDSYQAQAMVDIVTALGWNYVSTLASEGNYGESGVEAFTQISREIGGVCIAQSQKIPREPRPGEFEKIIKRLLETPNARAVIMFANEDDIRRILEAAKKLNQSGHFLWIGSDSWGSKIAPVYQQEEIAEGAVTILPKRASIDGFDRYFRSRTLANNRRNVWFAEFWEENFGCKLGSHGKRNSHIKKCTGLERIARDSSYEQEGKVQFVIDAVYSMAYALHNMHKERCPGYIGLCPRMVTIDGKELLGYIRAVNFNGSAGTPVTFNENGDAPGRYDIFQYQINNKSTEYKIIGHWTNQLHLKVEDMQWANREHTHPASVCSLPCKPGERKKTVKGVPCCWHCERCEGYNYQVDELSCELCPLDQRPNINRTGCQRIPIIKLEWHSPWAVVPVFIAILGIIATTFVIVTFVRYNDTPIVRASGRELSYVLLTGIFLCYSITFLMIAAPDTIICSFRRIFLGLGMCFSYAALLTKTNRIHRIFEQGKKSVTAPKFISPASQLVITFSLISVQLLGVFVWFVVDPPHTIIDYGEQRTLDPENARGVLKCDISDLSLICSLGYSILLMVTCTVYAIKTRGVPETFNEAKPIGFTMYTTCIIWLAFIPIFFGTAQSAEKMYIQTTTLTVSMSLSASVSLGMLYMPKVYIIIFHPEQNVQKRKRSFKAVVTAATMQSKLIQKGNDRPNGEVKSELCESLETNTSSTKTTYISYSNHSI
On to `O=c1c2c(nc3cc(-c4cccc(Cl)c4)[nH]n13)CCC2`, for which the z-score was 0.391.

In the case of `OCCN=c1cc(-c2ccccc2)oc2ccc(Cl)cc12`, the z-score was 0.389. The figure for `CCC(=O)Nc1ccc2c(c1)ncn2-c1ccc(OC)cc1` is 2.82; for `Nc1c(C(=O)N2CCCCC2)sc(=S)n1-c1ccccc1` it is -0.163; for `O=C(CCCc1nc(-c2ccccc2)no1)N1CCOCC1` it is 0.382. `CC(=O)C1=C(c2ccccc2)NC(=S)NC1c1cc(Cl)c(OC(C)C)c(Cl)c1` (stereo not drawn): the z-score is 0.616.

On to `O=C(CSc1ccccc1)N(c1ccc(Br)cc1)c1nccs1`, for which the z-score was 9.08 (active). In turn, `O=C(O)CCCC(=O)NCCc1ccncc1` showed a z-score of 0.0989. The compound `Cc1cccc(NC(=S)NC(=O)/C=C/c2ccco2)n1` registered a z-score of 0.626. The compound `COc1ccc(NC(=S)NC(NC(=O)c2ccccc2Cl)C(Cl)(Cl)Cl)c([N+](=O)[O-])c1` (stereo not drawn) registered a z-score of -0.469.

As for `C=C(C)C1CC=C(C)/C(=N/NC(=O)COc2ccccc2Cl)C1` (stereo not drawn), the z-score is 12.4 (active).

On to `CC1=CC(C)(C)Nc2ccc(OC(=O)C(Cc3ccccc3)N3C(=O)C4CCCCC4C3=O)cc21` (stereo not drawn), for which the z-score turned out to be 2.63. Turning to `CCN(CC)CCCN1C(=O)c2oc3ccccc3c(=O)c2C1c1cccs1` (stereo not drawn), the z-score is 13.2 (active). Under `COc1ccc(-c2cc(C(F)(F)F)nc(SCC(N)=O)n2)cc1` stands 0.362; under `CNc1nc(OCC(F)(F)F)nc(N2CCOCC2)n1`, -0.112; under `CCC1(C)Cc2c(sc3c2c(=O)n(-c2ccccc2)c(=O)n3C)CO1` (stereo not drawn), -0.673. `c1cncc(-c2nc3ccccc3[nH]2)c1` had a z-score of -0.186. The compound `CC1CCc2c(C(=O)Nc3nccs3)csc2C1` (stereo not drawn) displayed a z-score of -0.208.

`CC(C)(C)n1ncc2c(=O)n(Cc3ccc(Cl)cc3Cl)cnc21` displayed a z-score of -1.25. The figure for `COc1ccc(-c2noc(-c3cc(C)cc(C)c3)n2)cc1OC` is 0.138; for `O=C(O)c1ccc(N2C(=O)c3cccc(Oc4ccc(Cl)cc4)c3C2=O)cc1` it is 0.79; for `CCN(CCCNC(=O)CCNC(=O)Cn1ccc2ccccc2c1=O)c1ccccc1` it is -0.46. The compound `CCCCn1c(SCC(=O)NCCOC)nc2ccc(N3CCOCC3)cc2c1=O` returned a z-score of 1.19. As for `CCOCC(=O)Nc1nc2c(s1)C(=O)CC(C)(C)C2`, the z-score was -0.264. The figure for `O=C(Nc1nnc(-c2ccccn2)o1)c1ccc(Br)cc1` is 2.32; for `COc1ccc(-c2cc(C#N)nc(N3CCN(c4ccccc4)CC3)n2)cc1` it is -0.103; for `Cc1cc([N+](=O)[O-])c2[nH]c(C(=O)N/N=C/c3ccccc3C(=O)O)c(-c3ccccc3)c2c1` it is -0.455. Compound `CCOC(=O)c1ccccc1NC1c2ccccc2C(=O)N1C1CCN(C(=O)OCC)CC1` (stereo not drawn) displayed a z-score of -0.69. Compound `Cc1occc1-c1nnc(SCC(=O)NC(C)(C)C)n1C(C)c1ccccc1` (stereo not drawn) showed a z-score of 0.32.

Turning to `COc1cccc(NC(=O)CSc2nc(N)cc(N)n2)c1`, the z-score was 3.37 (active).

Regarding `Cc1ccc(N(CC(=O)NCc2ccco2)S(=O)(=O)c2ccccc2)cc1`, the z-score was 0.374. As to `Cc1cnc(C(=O)OCC(=O)Nc2ccc(C)c(S(=O)(=O)N3CCCCC3)c2)cn1`, the z-score is -1. Under `CC1CCN(CCCNC(=O)c2cc3c(=O)n(C)c4ccccc4c3n2C)CC1` stands 2.7; under `CNC(=O)CCSc1ccc(C)cc1`, 1.02; under `N#C/C(=C\c1cccs1)C(=O)NCc1cccnc1`, -0.112.

`Cc1ccc2c(c1)N(CC(=O)NCc1ccco1)C(=O)CO2` had a z-score of -0.265. Consider `O=C(CN1CCCCC1)Nc1ccc(S(=O)(=O)N2CCOCC2)cc1`, for which the z-score is -0.0871. Under `O=C(CSc1nc(O)cc(=O)n1-c1ccccc1)N1CCCCC1` stands 4.46 (active); under `COC(=O)c1sccc1NC(=O)CSc1ccccc1NS(=O)(=O)c1cc(Cl)ccc1Cl`, 8.63 (active); under `Cc1ccc(-c2nc3ccc(NS(=O)(=O)c4ccccc4)cc3[nH]2)o1`, 1.31. Under `Cc1cc(N2CCCCC2)n2ncc(-c3ccccc3)c2n1` stands -0.231; under `Cc1cccc(N2C(=O)CC(Sc3nc(-c4ccccc4)c4cc(Cl)ccc4n3)C2=O)c1` (stereo not drawn), -0.887. With `CCn1c(SCC(N)=O)nnc1-c1ccc(S(=O)(=O)N2CCN(C)CC2)cc1`, the z-score is -0.217.

On to `CC1CCCCN1CCCn1c(=S)[nH]c2ccccc2c1=O` (stereo not drawn), for which the z-score is 3.46 (active). `O=C(COCC(=O)N/N=C/c1ccccc1F)N/N=C/c1ccccc1F` gave a z-score of -0.201. As for `CCOC(=O)C1CCCN(C(=O)CN2C(=O)COc3ccc(C(C)(C)C)cc32)C1` (stereo not drawn), the z-score was -1.06. Take `Fc1cc(Br)ccc1NC(=S)NCCc1ccccc1`: the z-score is 7.09 (active). `Cc1ccc(OCC(=O)NNC(=O)C(C)Sc2ncnc3sc(C)c(C)c23)cc1` (stereo not drawn): the z-score was 7.7 (active). In turn, `CC1CC(C)CN(CCCNC(=O)c2ccc3c(c2)NC(=O)C(N2CCCCC2)S3)C1` (stereo not drawn) registered a z-score of 2.18.

In the case of `O=C(Nc1cccc(Cl)c1)Nc1nccs1`, the z-score was 10.2 (active). `O=C(c1ccc(-n2cnnn2)cc1)N1CCCCC1` yielded a z-score of 0.294.

In turn, `NC(=O)N/N=C\c1cc(Br)ccc1O` yielded a z-score of -0.265.

For `CC(C)CNC(=S)N1CCN(C(c2ccccc2)c2ccccc2)CC1`, the z-score worked out at -0.358.

Take `CN(C)S(=O)(=O)c1cccc(NC(=S)N/N=C/C(c2ccccc2)c2ccccc2)c1`: the z-score was 0.384. Compound `C=CCCC(=O)Nc1nc(C)c(-c2csc(Nc3ccc(Cl)cc3Cl)n2)s1` returned a z-score of -0.203. Take `O=C(NC(=S)Nc1ccccn1)c1ccc([N+](=O)[O-])cc1`: the z-score is 0.166. As to `S=C1NCCc2ccc(Cl)cc2C1c1ccccc1` (stereo not drawn), the z-score was -0.00171.

`CC(=O)Nc1nc(-c2ccccc2)c(-c2ccccc2)o1` displayed a z-score of -0.185.

In the case of `Cc1ccc(C)c(NC(=O)CNS(=O)(=O)c2ccccc2)c1`, the z-score is -0.144. Turning to `CCOC(=O)c1c(-c2ccc(OC)cc2)nc2nonc2c1N`, the z-score is 0.0715. Regarding `O=C1CN(c2ccccc2Cl)C(=O)CN1c1ccccc1Cl`, the z-score was 0.348. Turning to `CC(C)CC(=O)NC(=S)Nc1nc(-c2cccc3ccccc23)cs1`, the z-score was determined as 2.97.

As to `C=C(C)C1CC=C(C)/C(=N/NC(=O)COc2ccccc2C)C1` (stereo not drawn), the z-score is 1. Consider `CCn1c(SCC(N)=O)nc2c(c1=O)C1(CCCC1)Cc1ccccc1-2`, for which the z-score is 5.27 (active). Turning to `COc1ccc2c(c1)c1ncn(CCN3CCNCC3)c(=O)c1n2C`, the z-score is -0.141. Take `COc1ccccc1C(=O)COC(=O)c1ccccc1OCC(=O)Nc1ccc(SC(F)F)cc1`: the z-score is 1.1. Consider `S=C(NCc1ccco1)N/N=C/c1ccc(Cl)cc1`, for which the z-score came to 2.21. `Cc1nn(C)c(C)c1S(=O)(=O)N(CC(=O)N1CCc2ccccc2C1)c1ccc(C(C)C)cc1` registered a z-score of -0.0258. In turn, `CCCCn1c(SCC(=O)N2CCOCC2)nnc1-c1ccoc1C` registered a z-score of 1.9. Take `CC(C)CCNC(=S)Nc1ccc(F)cc1`: the z-score is 0.97. In turn, `OC1CCCN(c2c3c(nc4cc(-c5cccc(Cl)c5)nn24)CCC3)C1` (stereo not drawn) registered a z-score of -0.591. `CCc1ccccc1N(CC(=O)N/N=C/c1ccc(OC(=O)OC)c(OC)c1)S(C)(=O)=O` came in with a z-score of -0.214. Turning to `Cc1cc(C)nc(SCC(=O)c2c(N)n(C)c(=O)n(C)c2=O)n1`, the z-score turned out to be -0.282. With `O=C(CSc1cn(Cc2ccccc2)c2ccccc12)Nc1nccs1`, the z-score was found to be -0.121. For `COc1ccccc1N1CCN(C(=O)Cn2c(=O)[nH]c3ccsc3c2=O)CC1`, the z-score is -0.563. With `O=C(NC(=S)Nc1ccc(N2CCCCC2)c(Cl)c1)c1ccc2c(c1)OCCO2`, the z-score was 0.126. In turn, `Cc1ccc(/C([O-])=C(/C(=S)NCc2ccco2)[n+]2ccccc2)cc1` gave a z-score of -0.112. On to `c1ccc(-c2nnc(-c3ccccc3)c(-c3c[nH]c4ccccc34)n2)cc1`, for which the z-score is 0.446. The figure for `CCc1cc(C(=O)NNC(=S)Nc2ccccc2C)cs1` is 1.47; for `CCOC(=O)CSc1nc(C)c2cc(OC)ccc2n1` it is 6.89 (active).

In turn, `O=C(NCc1ccc2c(c1)OCO2)c1cc2ccccc2o1` came in with a z-score of -0.522. Take `O=C(NC(=S)N1CCN(c2ccc(C(F)(F)F)cc2[N+](=O)[O-])CC1)c1cccs1`: the z-score was 8.9 (active). In turn, `COc1ccc2nc(NC(=O)CSc3nnc(N)s3)sc2c1` registered a z-score of 0.075.

As to `O=C(Nc1nc2c(Cl)cccc2s1)c1ccc(Br)o1`, the z-score was 0.452. `CC(C)OC(=O)/C(=C/c1cccnc1)NC(=O)c1ccccc1`: the z-score is 3.22 (active). The compound `O=C(OCCN1C(=O)CCC1=O)c1ccc(S(=O)(=O)N2CCCCC2)cc1` had a z-score of -1.06.

The compound `O=C(Nn1c(SCc2ccccc2F)nc2ccsc2c1=O)c1ccccc1` showed a z-score of -0.0125.

The compound `O=C(Cn1[nH]c(=O)c2ccccc2c1=O)NC1CCCCCC1` displayed a z-score of 0.0122. `CCOC(=O)c1cc2sccc2n1CC(=O)N1CCCC1` gave a z-score of -0.278. The figure for `Cc1ccc(S(=O)(=O)NC(Cc2c[nH]c3ccccc23)C(=O)O)cc1` (stereo not drawn) is -0.0187; for `O=[N+]([O-])c1ccc(NC(=S)NCCc2ccccc2)cc1` it is 2.91; for `COc1cccc(C2C=C(Nc3ccccc3)C(=O)N2c2ccccc2)c1` (stereo not drawn) it is -0.22.

As to `Cc1ccc(OC(=S)Nc2ccc(F)cc2)cc1`, the z-score came out at 0.0616. For the compound `CCC(=O)NCCn1c(C)cc2ccccc21`, the z-score is 0.729.

For the compound `CN(CCO)c1ccc([N+](=O)[O-])cc1C(=O)O`, the z-score was 0.404. The figure for `CCOc1ccc(CCNC(=O)C2CCN(c3nnc(-n4cccc4)s3)CC2)cc1OCC` is -1.57; for `Brc1ccc(NCc2cccc3ccccc23)nc1` it is -0.475; for `c1ccc(N(c2ccccc2)c2nc(-n3ccnc3)nc(-n3ccnc3)n2)cc1` it is -0.953. `COc1ccc(NC(=O)CCS(=O)(=O)c2ccccc2)c(OC)c1` came in with a z-score of 0.256.

Compound `CCNCc1cc(Br)c(OCC(=O)Nc2ccccc2)c(OC)c1` registered a z-score of 1.18. Under `COc1ccc(NC(=O)[C@H](COCc2ccccc2)NC(=O)OC(C)(C)C)cc1` stands 0.329; under `O=C(CCCn1c(=S)[nH]c2cc3c(cc2c1=O)OCO3)N1CCN(C2CCCCC2)CC1`, -0.008. Take `COc1ccc(OC)c(/C=N/NC(=O)CC2C(=O)NN=C2C)c1` (stereo not drawn): the z-score worked out at -0.12. The figure for `Cc1cc(C)n(-c2ccc(C(=O)OCC(=O)Nc3ccc(Cl)c(S(=O)(=O)N(C)C)c3)cc2)n1` is 15.5 (active); for `COc1nccnc1NS(=O)(=O)c1ccc(N=Cc2c(C)[nH]n(-c3ccccc3)c2=O)cc1` it is -0.188. Consider `CC(C)OC(=O)c1cc2c(ccn2C)n1CC(=O)N(Cc1ccccc1)c1ccc(F)cc1`, for which the z-score worked out at -0.00352. Under `COC(=O)c1cc(OC)c(OC)cc1NC(=S)Nc1cccc(Cl)c1` stands 0.731; under `CCn1c(SCc2ccccc2Cl)nc2ccccc21`, 0.866; under `CCNC(=S)N/N=C/c1ccco1`, 0.768. The figure for `CCC1(C)Cc2nc3[nH]c(=S)n(-c4ccccc4)c(=O)c3cc2CO1` (stereo not drawn) is -0.0711; for `CCOC(=O)c1cc2n(c1N)-c1ccccc1C2=O` it is 5.13 (active); for `COc1cc(-c2nnc(CSc3nc4ccccc4s3)o2)cc(OC)c1OC` it is -3.36 (active). The figure for `COc1cccc(C2=NN(C(=O)c3ccccc3)C(O)(C(F)(F)F)C2)c1` (stereo not drawn) is 2.79. On to `N#CCSc1nc2ccc(N3CCCCC3)cc2c(=O)n1Cc1ccccc1`, for which the z-score was 0.65. `COc1ccc(OC)c(/C(O)=C/C(=O)C(=O)Nc2cc(C)cc(C)c2)c1` returned a z-score of 0.571. As for `Cc1ccc(-n2nnnc2SCC(=O)Nc2cccc(NC(=O)c3ccco3)c2)cc1C`, the z-score was determined as 1.39.

`O=C(NNc1c2ccccc2nc2ccccc12)c1cccc(O)c1`: the z-score was -0.199.

Compound `O=c1c2ccccc2[nH]c(=S)n1CC1CCCO1` (stereo not drawn) registered a z-score of 0.302.
